Experimental data reported in the supplement of paper PMC3334620.
In all, about 33,000 sequences were measured (“E-score (-0.5 to 0.5)”: median about -0.0014, highest 2% from about 0.25 on). The full list was thinned out, with the highest values kept by preference.

molecular target: T1, Cad1 (UniProt P24813); experiment: PBM E-score (8-mer binding enrichment) (E-score (-0.5 to 0.5)); higher = stronger / more preferred TF binding; details: protein concentration: 100 nM; construct: GST-full length
T1 sequence: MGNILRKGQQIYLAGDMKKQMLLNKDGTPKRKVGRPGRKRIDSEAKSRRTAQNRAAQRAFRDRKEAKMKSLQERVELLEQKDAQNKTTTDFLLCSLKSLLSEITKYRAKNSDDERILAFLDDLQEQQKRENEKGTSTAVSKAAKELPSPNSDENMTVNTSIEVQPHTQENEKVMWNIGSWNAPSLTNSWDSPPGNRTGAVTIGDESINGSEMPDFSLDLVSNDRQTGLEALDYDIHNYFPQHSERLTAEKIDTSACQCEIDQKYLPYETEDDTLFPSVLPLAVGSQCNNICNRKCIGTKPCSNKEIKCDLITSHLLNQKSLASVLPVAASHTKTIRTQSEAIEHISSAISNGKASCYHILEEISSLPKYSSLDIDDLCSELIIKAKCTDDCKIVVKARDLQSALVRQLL
Method: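 Universal 'all 10-mer' protein binding microarrays (Agilent AMADID 015681) probed with GST-tagged S. cerevisiae TFs (full-length or DBD) made by in vitro transcription/translation (PURExpress), about 100-200 nM. Bound TF was detected with fluorescent anti-GST. Each ungapped 8-mer (which stands for itself and its reverse complement) is scored by the PBM enrichment score (E-score), a modified Wilcoxon-Mann-Whitney statistic from -0.5 to +0.5, computed with the Universal PBM Analysis Suite. Scale: above 0.35 generally sequence-specific binding.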

Sequence | PBM E-score
CTAAGCAG | -0.078
GGGTGGCA | -0.124
ATCCAGGG | -0.173
ATAACTAA | 0.146
CGCTGACA | 0.297
AATACACA | 0.144
AGTTCATG | 0.265
TAAACGTA | 0.172
ATTATTTG | 0.175
AATAAAAA | 0.264
CGGGGGCC | -0.42
CAGCTGTC | 0.253
ATATATAC | 0.317
GTCCGGAC | 0.319
AATAAGAG | 0.0662
ATACGTAA | 0.2
AAAATAAA | 0.128
CGACTAAG | -0.00537
AACCAGTA | 0.157
CCAGAGCA | -0.00085
GCAATACA | 0.291
ATGCGCAT | 0.334
CATGCCAG | -0.0523
CTGGAGGA | -0.121
CATAAATA | 0.171

Sequence | PBM E-score
ACAAGAAT | 0.00675
CAGATGCC | -0.141
ATTAGTGC | 0.353
TAATATTA | 0.424
ATGCGCAC | 0.14
GAAGAACA | 0.121
CGATGAAG | -0.0787
ATAGACCG | -0.0498
ACTAATAG | 0.325
ACTACATA | 0.0142
CATAATAA | -0.0382
TTAGCTAA | 0.298
ACCATCAG | -0.00772
ATCGATGG | 0.0786
TTGACCAA | 0.0548
AAGCTCGA | 0.263
ACCACCAA | -0.0937
CTATCATA | 0.148
CTTCATGA | 0.207
GATTGACC | -0.149
ACAACCAG | 0.145
GGCAACCC | -0.174
AGGAGACT | -0.286
ACACAGCA | 0.076
CAGAGACC | -0.145

Sequence | PBM E-score
ATATCAAC | 0.253
AACGGAAT | 0.269
CCAGCGTA | -0.0528
GTGCGCGA | -0.0729
ACATTGTC | 0.292
CTACCTGA | -0.0406
CTTCCGTC | -0.133
ATGTAAGA | 0.227
AATATTAT | 0.194
AATTAGTA | 0.316
GAAATTAC | 0.234
CTATCAAC | 0.219
AGATAGAC | 0.0347
ACAACGAA | 0.145
CGCGTACA | -0.008
AAGGTTGC | -0.00934
GCGCTTAA | 0.106
CTTCACGC | 0.26
CTAAATTA | 0.2
GGGTCGTA | -0.236
GACTAGTA | -0.117
GATATATA | 0.333
ACGGCCCT | -0.0728
GTAATCAC | 0.229
AAATCGTC | 0.0296

Sequence | PBM E-score
AAGGTGAG | -0.192
ACGCTGAT | 0.166
AATAAATT | 0.282
AAACACCA | -0.00879
GTCTACAC | 0.0321
CTTGGCTA | 0.134
GAAATTAA | 0.295
ATCCGTTA | 0.303
ATTTGTTA | 0.203
CTGTAATA | 0.143
ATAACTCC | 0.0565
CGGGGGAG | -0.432
CATCTCCA | 0.09
AGTACCTG | -0.0799
ATACCATA | 0.27
AAGGGACG | -0.195
CCTCCTTC | -0.165
CTCATTCA | 0.0583
GACGAAAA | 0.297
AATAGCGG | -0.0047
GACTAAAA | 0.114
ATGTCACC | 0.0545
AAATAAAA | -0.0112
ATGCTCCG | -0.114
ACGCATGA | 0.0155

Sequence | PBM E-score
ACGCGCGC | 0.216
CTAATCGA | 0.315
AATTATCC | 0.0534
ACTTACAA | 0.278
AGGACGCG | -0.00704
AGCTTACA | 0.351
GGCTTCCC | -0.0469
ATGACGTC | 0.0734
CAAGATTG | -0.0156
CAGAGAGG | -0.329
GAGTCCGC | -0.377
GGAATTAC | 0.21
AGAGACCT | -0.104
GGTTGGTA | 0.101
GTGCGCAA | 0.0688
GGCGGTAC | -0.0694
TCGCAGAA | -0.192
GCATATGA | 0.118
ACTAATGG | 0.209
ACTCATTA | 0.109
GAGACGTA | -0.0175
TGTATAAA | 0.028
GATTAATA | 0.354
ACGTCGGG | -0.269
TACGCTGA | 0.275

Sequence | PBM E-score
TGAGCGAA | 0.123
CTTCCGGA | 0.0325
CGCAACGA | -0.00619
CTAATCAG | 0.227
AATGCGCT | 0.0389
ATGACTAC | -0.181
CAAATTAA | 0.207
GCCCATAC | -0.1
TTATCAAA | 0.3
ATCAGCAC | 0.0147
ATAAGTTC | 0.197
AGAATTAG | 0.00824
CAATTCGC | 0.322
AATTACGA | 0.148
AAATATGT | 0.277
AATTAATG | 0.242
ATCCACTA | 0.127
AAGCCCAC | -0.0637
CATAGCGC | 0.26
ATCATTGG | -0.0561
CATTAATC | 0.153
GTTTGTAA | 0.137
AAGTTGGC | -0.125
ACATTATG | 0.0893
CGACTTAA | 0.0481

Sequence | PBM E-score
TAAACTAA | 0.186
AGCCGGCG | 0.0742
CGAAAAGA | 0.28
AATTTATA | 0.241
ACGGATAG | 0.0118
GGCTGTAC | -0.0764
AATATTTG | 0.255
CTTGCAAA | 0.105
CCCGCGCA | 0.106
ATTAATAG | 0.275
GTCGATTA | 0.115
AGTCAGGG | -0.148
ACTGATTG | 0.0651
TAAAATAA | 0.164
CGGACACA | 0.00739
GCGTTAGC | 0.0751
TAGCGCAA | 0.207
ATAAATTG | 0.253
CGCACCGA | -0.0919
TCCTCCCA | -0.144
ATCGTGCG | 0.325
ATTACTCC | 0.0689
ACCCGCGA | 0.0834
